WT yeast gro inh: growth inhibition of WT yeast, mitochondrial fusion screen; 190,000 compounds, 2.1% hits; mitochondrial fusion phenotypic screen, WT strain; inhibition, % at 10 µM; AID 1362; in the data active means inhibition above about 58%; tested in S. cerevisiae
Platelet DG rel: modulates dense granule release in human platelets; human platelet-rich plasma, SFLLRN dense granule ATP release, luminescence; 300,000 compounds, 0.22% hits; inhibition, %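 (compounds screened at 7.5 µM in platelet-rich plasma)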;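 active means mean replicate score, as percent of positive control, at or above 50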
PHOSPHO1 inh: PHOSPHO1 (human) inhibition; Q8TCT1; recombinant PHOSPHO1, absorbance phosphatase assay; inhibition, % at 13.3 µM; 290,000 compounds, 1.1% hits; AID 1565; in the data active means inhibition above about 60%
Target sequence (Q8TCT1 whole entry, looked up): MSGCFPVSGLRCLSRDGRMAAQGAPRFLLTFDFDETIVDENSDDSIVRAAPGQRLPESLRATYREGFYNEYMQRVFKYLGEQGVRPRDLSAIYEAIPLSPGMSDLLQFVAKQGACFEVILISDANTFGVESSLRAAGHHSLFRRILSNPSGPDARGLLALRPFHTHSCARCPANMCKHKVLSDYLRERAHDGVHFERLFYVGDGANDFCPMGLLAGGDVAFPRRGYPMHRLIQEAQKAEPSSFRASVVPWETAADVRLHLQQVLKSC
SKKanGAS inh: inhibitors of SKKanGAS S. pyogenes growth in kanamycin (SK-promoter or general growth effect) | 300,000 compounds, 1.3% hits | AID 1662 | BacTiter-Glo, 6 h | inhibition, % at 7.5 µM;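 active means mean replicate score, as percent of positive control median, at least 50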;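 further: strain carries kanamycin resistance gene driven by streptokinase promoter and grows in 40 µg/ml kanamycin; loss of luminescence reflects streptokinase promoter inhibition or plain growth inhibition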
TPT1 inhibitor: C. albicans TPT1 enzyme inhibition; recombinant caTPT1, FP RNA substrate dephosphorylation; 300,000 compounds, 0.81% hits; inhibition, % at 5 µM;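 active means inhibition above the mean of all tested compounds plus 3 SD, set per screening campaign, cut at about 24% in these data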
Rtt109 Vps75: inhibitors of Candida albicans Rtt109/Vps75 histone acetyltransferase; purified Rtt109/Vps75, ThioGlo CoA-SH fluorescence, 4 h; inhibition, % at 34.9 µM; 330,000 compounds, 0.16% hits; Q5AAJ8;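 active means inhibition of at least 50% in every replicate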
Target sequence (Q5AAJ8 whole entry, looked up): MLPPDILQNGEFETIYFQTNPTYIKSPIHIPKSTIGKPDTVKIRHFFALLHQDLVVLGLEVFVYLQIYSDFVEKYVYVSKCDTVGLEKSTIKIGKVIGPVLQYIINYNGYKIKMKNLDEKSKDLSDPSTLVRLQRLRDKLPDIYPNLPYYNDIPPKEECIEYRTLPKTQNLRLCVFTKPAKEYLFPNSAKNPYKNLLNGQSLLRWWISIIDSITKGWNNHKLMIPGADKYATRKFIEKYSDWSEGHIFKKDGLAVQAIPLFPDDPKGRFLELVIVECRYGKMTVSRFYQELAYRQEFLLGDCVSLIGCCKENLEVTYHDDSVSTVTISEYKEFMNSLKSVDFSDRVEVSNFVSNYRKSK
Hits are given with their value. Most compounds without a hit are left out; they make up all but 3.9% or so of the library.

How did O=C(NCc1ccc(Cl)cc1)c1ccccc1CCc1ccccc1 do in these assays?
WT yeast gro inh: inactive; Platelet DG rel: inactive; PHOSPHO1 inh: inactive; SKKanGAS inh: inactive; TPT1 inhibitor: inactive; Rtt109 Vps75: 52.0

Results for COc1ccc(/C=C2\Sc3ccc(C(=O)NCCCN4CCCC4)cc3N(C)C2=O)cc1OC ?
Platelet DG rel: inactive; PHOSPHO1 inh: inactive; SKKanGAS inh: inactive; TPT1 inhibitor: inactive; Rtt109 Vps75: inconclusive

What do the screens show for `C/C(=N\NC(=O)c1nnn(-c2nonc2N)c1-c1ccc2c(c1)OCO2)c1ccc(C)cc1`?
Platelet DG rel: inactive; PHOSPHO1 inh: inactive; SKKanGAS inh: inactive; TPT1 inhibitor: inactive; Rtt109 Vps75: inactive

What do the screens show for `CCOC(=O)C1(Cc2cccc(OC)c2)CCCN(C(=O)c2cc(C)on2)C1` (stereo not drawn)?
Platelet DG rel: inactive; PHOSPHO1 inh: 68; SKKanGAS inh: inactive; TPT1 inhibitor: inactive; Rtt109 Vps75: inactive

How did COc1cc(-c2nnc(SCc3cc(=O)oc4cc(C)ccc34)o2)cc(OC)c1OC do in these assays?
WT yeast gro inh: inactive; Platelet DG rel: inactive; PHOSPHO1 inh: 73.5; SKKanGAS inh: inactive; TPT1 inhibitor: inactive; Rtt109 Vps75: inactive

How did Cc1ccc(N2C(=O)[C@@H]3[C@H](C2=O)C2c4ccccc4C=CN2[C@@H]3C(=O)c2ccco2)c(C)c1 (stereo partly drawn) do in these assays?
Platelet DG rel: inactive; PHOSPHO1 inh: inactive; SKKanGAS inh: inactive; TPT1 inhibitor: inactive; Rtt109 Vps75: inactive

What do the screens show for `CC(=O)c1c[nH]c(C(=O)Nc2ccc(N3CCCCCC3)cc2)c1`?
Rtt109 Vps75: inactive

How did Cc1nnc(NC(=O)c2sc3nc(-c4cccs4)cc(C(F)(F)F)c3c2N)s1 do in these assays?
WT yeast gro inh: 70.5; Platelet DG rel: inactive; PHOSPHO1 inh: inactive; SKKanGAS inh: inactive; TPT1 inhibitor: 47.0; Rtt109 Vps75: inactive

What do the screens show for `CCOC(=O)c1cnc2c(ccc3ccccc32)c1Cl`?
Platelet DG rel: inactive; PHOSPHO1 inh: inactive; SKKanGAS inh: inactive; TPT1 inhibitor: inactive; Rtt109 Vps75: inactive

Results for COc1ccccc1OCCCn1c(C)c(C#N)c2ccccc21 ?
WT yeast gro inh: inactive; Platelet DG rel: inactive; PHOSPHO1 inh: inactive; SKKanGAS inh: 62; TPT1 inhibitor: inactive; Rtt109 Vps75: inactive

What do the screens show for `CCN(CC(=O)NCc1cccs1)C(=O)COc1ccc(C(C)=O)cc1`?
Rtt109 Vps75: inactive

How did CN=c1scc(-c2cccs2)n1/N=C/c1ccccc1O do in these assays?
WT yeast gro inh: 62; Platelet DG rel: inactive; PHOSPHO1 inh: inactive; SKKanGAS inh: inactive; TPT1 inhibitor: inactive; Rtt109 Vps75: inactive

What do the screens show for `O=S1(=O)CC(O)C(NCCO)C1` (stereo not drawn)?
WT yeast gro inh: inactive; Platelet DG rel: inactive; PHOSPHO1 inh: 64.7; SKKanGAS inh: inactive; TPT1 inhibitor: inactive; Rtt109 Vps75: inactive

How did O=C(Nc1ccccc1C(=O)N/N=C/c1ccc(O)cc1)c1ccccc1 do in these assays?
Platelet DG rel: 124; PHOSPHO1 inh: inactive; SKKanGAS inh: inactive; TPT1 inhibitor: inactive; Rtt109 Vps75: inactive

Results for O=[N+]([O-])c1cc(C(F)(F)F)ccc1NCCCCNS(=O)(=O)c1ccc(Cl)cc1 ?
WT yeast gro inh: inactive; Platelet DG rel: inactive; PHOSPHO1 inh: inactive; SKKanGAS inh: inactive; TPT1 inhibitor: inactive; Rtt109 Vps75: inactive

Results for Cc1nc2sccn2c(=O)c1S(=O)(=O)N1CCN(c2cccc(Cl)c2)CC1 ?
Platelet DG rel: 54.4; PHOSPHO1 inh: inactive; SKKanGAS inh: inactive; TPT1 inhibitor: inactive; Rtt109 Vps75: inactive

Results for CCN(CC)c1ccc(C2=NNC(=O)CC2C)cc1[N+](=O)[O-] (stereo not drawn) ?
WT yeast gro inh: inactive; Platelet DG rel: 55.1; PHOSPHO1 inh: inactive; SKKanGAS inh: inactive; TPT1 inhibitor: inactive; Rtt109 Vps75: inactive

How did NS(=O)(=O)c1cccc(NC(=O)CSc2nnc(-c3ccncc3)n2C2CC2)c1 do in these assays?
Rtt109 Vps75: inactive

Results for C#CCNCCS(=O)(=O)N(Cc1ccc(Br)cc1)[C@@H](C)C(=O)O ?
Rtt109 Vps75: inactive

Results for FC(F)(F)c1cccc(NC(=S)NNC(=S)NCc2ccccc2)c1 ?
WT yeast gro inh: inactive; Platelet DG rel: inactive; PHOSPHO1 inh: 104; SKKanGAS inh: inactive; TPT1 inhibitor: inactive; Rtt109 Vps75: inactive

How did CCc1nnc2c3cnn(-c4ccccc4)c3ncn12 do in these assays?
WT yeast gro inh: inactive; Platelet DG rel: inactive; PHOSPHO1 inh: inactive; SKKanGAS inh: inactive; TPT1 inhibitor: inactive; Rtt109 Vps75: inactive

Results for CCOC(=O)c1nn(-c2ccccc2Cl)c(=O)cc1OCC(=O)Nc1cccc(OC)c1 ?
Platelet DG rel: inactive; SKKanGAS inh: 53; TPT1 inhibitor: inactive; Rtt109 Vps75: inactive

How did COc1ccc(C(CCNCc2ccc(F)cc2)c2ccc(F)cc2)cc1 (stereo not drawn) do in these assays?
WT yeast gro inh: 59; Platelet DG rel: inactive; PHOSPHO1 inh: inactive; SKKanGAS inh: inactive; TPT1 inhibitor: inactive; Rtt109 Vps75: inactive

What do the screens show for `CCOC(=O)C1CCN(CC(O)COc2ccc(S(=O)(=O)N3CCCC3)cc2[N+](=O)[O-])CC1` (stereo not drawn)?
Rtt109 Vps75: inactive

Results for Cn1c(NCc2ccco2)nc2c1c(=O)n(Cc1ccc(Cl)c(Cl)c1)c(=O)n2C ?
WT yeast gro inh: inactive; Platelet DG rel: inactive; PHOSPHO1 inh: inactive; SKKanGAS inh: 58.7; TPT1 inhibitor: inactive; Rtt109 Vps75: inactive

How did CSc1ccc(/C=C/C(=O)N2CCN(c3ccccn3)CC2)cc1 do in these assays?
Platelet DG rel: inactive; PHOSPHO1 inh: inactive; SKKanGAS inh: inactive; TPT1 inhibitor: inactive; Rtt109 Vps75: inactive

How did O=C(NCC(=O)N1CCCCC1)c1ccc2ccccc2c1 do in these assays?
Platelet DG rel: inactive; PHOSPHO1 inh: inactive; SKKanGAS inh: inactive; TPT1 inhibitor: inactive; Rtt109 Vps75: 51.7

Results for CCn1nc(C(=O)OCC(=O)NC(C)C)c2ccccc2c1=O ?
WT yeast gro inh: inactive; Platelet DG rel: inactive; PHOSPHO1 inh: inactive; SKKanGAS inh: inactive; TPT1 inhibitor: inactive; Rtt109 Vps75: inactive

How did CCCCSCCCNC(=O)c1ccc(CS(=O)(=O)c2ccc(OC)cc2)o1 do in these assays?
Platelet DG rel: inactive; PHOSPHO1 inh: inactive; SKKanGAS inh: inactive; TPT1 inhibitor: inactive; Rtt109 Vps75: inactive

What do the screens show for `S=c1[nH]nc(COc2cccc(Cl)c2)n1Cc1ccccc1`?
WT yeast gro inh: 73; Platelet DG rel: inactive; PHOSPHO1 inh: inactive; SKKanGAS inh: inactive; TPT1 inhibitor: inactive; Rtt109 Vps75: inactive

Results for COc1ccc(OCc2n[nH]c(=S)n2-c2ccc(C)cc2)cc1 ?
WT yeast gro inh: inactive; Platelet DG rel: inactive; PHOSPHO1 inh: 91.9; SKKanGAS inh: inactive; TPT1 inhibitor: inactive; Rtt109 Vps75: inactive

What do the screens show for `COc1cc2cc(CCCOC(=O)c3cccc(Br)c3)oc(=O)c2cc1OC`?
Rtt109 Vps75: inactive

How did CCn1cc(C(=O)N2CCCC(CO)(Cc3ccccc3C)C2)cn1 (stereo not drawn) do in these assays?
Platelet DG rel: inactive; PHOSPHO1 inh: inactive; SKKanGAS inh: inactive; TPT1 inhibitor: inactive; Rtt109 Vps75: inactive

Screens as filed in PubChem.
